# Measurements taken from the supplement of paper PMC11732987, “Enantioselective OTUD7B fragment discovery through chemoproteomics screening and high-throughput optimisation” (Communications Chemistry, 2025).
# Values without a mark were called inactive.
# What was measured:
# Assay in all cases: log2 ratio of Biotin-Ahx-Ub-VS probe labelling (fragment/DMSO); higher = less target engagement (more negative = stronger competition), active = hit call of the paper (q ≤ 0.05, log2 ratio ≤ -1)
# Conditions in all cases: compound concentration: 200 uM; treatment time: 3 h
# OTUD6B = biological target: T1, OTUD6B (UniProt Q8N6M0)
# T1 sequence (whole entry): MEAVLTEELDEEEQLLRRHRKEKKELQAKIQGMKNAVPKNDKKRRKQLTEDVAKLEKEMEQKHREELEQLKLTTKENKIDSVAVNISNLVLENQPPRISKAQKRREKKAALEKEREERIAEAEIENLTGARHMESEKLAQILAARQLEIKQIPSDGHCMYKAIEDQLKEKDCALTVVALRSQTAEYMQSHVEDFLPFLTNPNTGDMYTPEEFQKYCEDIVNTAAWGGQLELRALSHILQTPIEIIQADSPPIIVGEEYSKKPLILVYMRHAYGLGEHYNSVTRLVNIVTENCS
# Outline: (§1)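 Triplicate samples of HEK293T lysate, 495 µg each, received fragment at 200 µM or vehicle for 3 h, followed by Biotin-Ahx-Ub-VS (0.5 µM final) for 1 h. After NeutrAvidin enrichment of labelled DUBs and LysC/trypsin digestion, peptides were run by diaPASEF LC-MS/MS. The values are average log2 fragment/vehicle ratios from global-median-normalised Spectronaut label-free quantities, tested by unpaired t-test on proteins having ≥2 unique peptides.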
# OTUD7B = biological target: T2, OTUD7B (UniProt Q6GQQ9)
# T2 sequence (whole entry): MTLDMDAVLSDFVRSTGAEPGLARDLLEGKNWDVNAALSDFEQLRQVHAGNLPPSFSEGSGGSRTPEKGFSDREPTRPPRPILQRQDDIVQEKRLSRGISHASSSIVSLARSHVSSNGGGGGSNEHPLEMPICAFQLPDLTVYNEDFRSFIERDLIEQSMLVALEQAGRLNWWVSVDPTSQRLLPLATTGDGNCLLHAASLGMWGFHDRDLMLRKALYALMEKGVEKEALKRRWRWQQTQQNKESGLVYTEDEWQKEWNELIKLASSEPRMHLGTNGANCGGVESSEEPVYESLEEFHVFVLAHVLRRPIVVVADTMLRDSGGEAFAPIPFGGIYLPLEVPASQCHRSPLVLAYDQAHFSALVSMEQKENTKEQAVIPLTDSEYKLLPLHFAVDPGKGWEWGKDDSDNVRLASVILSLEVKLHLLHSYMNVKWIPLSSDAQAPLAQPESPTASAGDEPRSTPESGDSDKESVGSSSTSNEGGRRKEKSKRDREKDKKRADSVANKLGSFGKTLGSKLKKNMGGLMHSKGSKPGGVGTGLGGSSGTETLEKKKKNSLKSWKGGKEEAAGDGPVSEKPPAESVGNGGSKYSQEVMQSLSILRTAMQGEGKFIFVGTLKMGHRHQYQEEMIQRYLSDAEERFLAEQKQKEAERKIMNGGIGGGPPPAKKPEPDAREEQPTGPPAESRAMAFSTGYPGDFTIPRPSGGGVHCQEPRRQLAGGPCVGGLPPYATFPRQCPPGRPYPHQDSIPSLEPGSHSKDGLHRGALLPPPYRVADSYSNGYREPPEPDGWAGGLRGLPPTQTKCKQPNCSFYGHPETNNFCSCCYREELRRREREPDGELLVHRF
# Outline: as §1
# PRPF8 = PRPF8 (UniProt Q6P2Q9)
# Outline: as §1
# PSMD7 = biological target: T3, PSMD7 (UniProt P51665)
# T3 sequence (whole entry): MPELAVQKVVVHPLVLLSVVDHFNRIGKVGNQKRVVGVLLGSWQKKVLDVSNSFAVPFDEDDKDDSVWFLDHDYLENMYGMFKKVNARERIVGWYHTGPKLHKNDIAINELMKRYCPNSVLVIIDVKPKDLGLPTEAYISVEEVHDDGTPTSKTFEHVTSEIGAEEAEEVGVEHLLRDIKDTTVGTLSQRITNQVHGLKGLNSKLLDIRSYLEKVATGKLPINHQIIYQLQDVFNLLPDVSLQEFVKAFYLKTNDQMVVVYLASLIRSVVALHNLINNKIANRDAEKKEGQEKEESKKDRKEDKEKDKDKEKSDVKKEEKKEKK
# Outline: as §1
# UCHL1 = UCHL1 (UniProt P09936)
# Outline: as §1
# UCHL3 = biological target: T4, UCHL3 (UniProt P15374)
# T4 sequence (whole entry): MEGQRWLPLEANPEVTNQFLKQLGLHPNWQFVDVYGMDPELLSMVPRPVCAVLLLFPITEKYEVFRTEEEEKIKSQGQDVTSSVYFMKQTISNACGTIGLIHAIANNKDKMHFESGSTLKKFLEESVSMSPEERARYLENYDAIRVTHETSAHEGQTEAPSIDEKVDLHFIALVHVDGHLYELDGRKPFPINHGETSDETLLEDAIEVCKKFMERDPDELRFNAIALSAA
# Outline: as §1
# UCHL5 = biological target: T5, UCHL5 (UniProt Q9Y5K5)
# T5 sequence (whole entry): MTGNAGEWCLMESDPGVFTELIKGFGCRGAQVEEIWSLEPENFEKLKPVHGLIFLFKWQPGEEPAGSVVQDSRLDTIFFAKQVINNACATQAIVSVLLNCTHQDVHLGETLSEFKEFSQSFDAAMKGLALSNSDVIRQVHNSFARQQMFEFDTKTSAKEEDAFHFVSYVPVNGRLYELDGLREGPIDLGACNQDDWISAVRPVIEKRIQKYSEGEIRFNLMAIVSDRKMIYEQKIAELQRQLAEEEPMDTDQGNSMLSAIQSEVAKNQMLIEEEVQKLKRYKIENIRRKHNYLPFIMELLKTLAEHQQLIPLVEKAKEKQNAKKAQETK
# Outline: as §1
# USP10 = USP10 (UniProt Q14694)
# Outline: as §1
# USP15 = biological target: T6, USP15 (UniProt Q9Y4E8)
# T6 sequence (whole entry): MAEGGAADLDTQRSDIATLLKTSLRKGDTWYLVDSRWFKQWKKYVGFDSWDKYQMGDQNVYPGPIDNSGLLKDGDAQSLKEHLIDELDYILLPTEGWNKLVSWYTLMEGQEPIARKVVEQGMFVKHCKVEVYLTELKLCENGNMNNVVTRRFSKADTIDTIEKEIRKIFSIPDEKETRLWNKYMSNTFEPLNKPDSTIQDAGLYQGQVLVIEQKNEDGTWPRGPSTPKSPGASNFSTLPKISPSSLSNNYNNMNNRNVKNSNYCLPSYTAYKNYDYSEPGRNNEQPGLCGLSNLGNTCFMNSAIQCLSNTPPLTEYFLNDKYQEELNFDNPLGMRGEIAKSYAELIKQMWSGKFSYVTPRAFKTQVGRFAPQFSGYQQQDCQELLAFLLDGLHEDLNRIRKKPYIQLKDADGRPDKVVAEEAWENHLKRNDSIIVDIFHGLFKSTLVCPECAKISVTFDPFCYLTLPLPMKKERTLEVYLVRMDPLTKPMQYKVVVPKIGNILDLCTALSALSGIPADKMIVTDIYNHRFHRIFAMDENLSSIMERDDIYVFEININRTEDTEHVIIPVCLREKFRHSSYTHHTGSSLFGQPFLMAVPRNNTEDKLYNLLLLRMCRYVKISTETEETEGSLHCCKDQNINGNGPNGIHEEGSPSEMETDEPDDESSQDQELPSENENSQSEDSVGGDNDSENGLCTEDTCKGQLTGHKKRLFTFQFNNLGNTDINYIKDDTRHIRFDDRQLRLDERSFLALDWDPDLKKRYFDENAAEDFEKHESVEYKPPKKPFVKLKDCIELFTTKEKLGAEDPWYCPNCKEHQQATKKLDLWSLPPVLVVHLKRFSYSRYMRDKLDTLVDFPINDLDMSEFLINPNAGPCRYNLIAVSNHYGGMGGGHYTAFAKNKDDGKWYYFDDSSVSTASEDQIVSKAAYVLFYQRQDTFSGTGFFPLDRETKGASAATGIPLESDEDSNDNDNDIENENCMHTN
# Outline: as §1
# USP16 = USP16 (UniProt Q9Y5T5)
# Outline: as §1
# Chain of USP10 (Q14694 whole entry): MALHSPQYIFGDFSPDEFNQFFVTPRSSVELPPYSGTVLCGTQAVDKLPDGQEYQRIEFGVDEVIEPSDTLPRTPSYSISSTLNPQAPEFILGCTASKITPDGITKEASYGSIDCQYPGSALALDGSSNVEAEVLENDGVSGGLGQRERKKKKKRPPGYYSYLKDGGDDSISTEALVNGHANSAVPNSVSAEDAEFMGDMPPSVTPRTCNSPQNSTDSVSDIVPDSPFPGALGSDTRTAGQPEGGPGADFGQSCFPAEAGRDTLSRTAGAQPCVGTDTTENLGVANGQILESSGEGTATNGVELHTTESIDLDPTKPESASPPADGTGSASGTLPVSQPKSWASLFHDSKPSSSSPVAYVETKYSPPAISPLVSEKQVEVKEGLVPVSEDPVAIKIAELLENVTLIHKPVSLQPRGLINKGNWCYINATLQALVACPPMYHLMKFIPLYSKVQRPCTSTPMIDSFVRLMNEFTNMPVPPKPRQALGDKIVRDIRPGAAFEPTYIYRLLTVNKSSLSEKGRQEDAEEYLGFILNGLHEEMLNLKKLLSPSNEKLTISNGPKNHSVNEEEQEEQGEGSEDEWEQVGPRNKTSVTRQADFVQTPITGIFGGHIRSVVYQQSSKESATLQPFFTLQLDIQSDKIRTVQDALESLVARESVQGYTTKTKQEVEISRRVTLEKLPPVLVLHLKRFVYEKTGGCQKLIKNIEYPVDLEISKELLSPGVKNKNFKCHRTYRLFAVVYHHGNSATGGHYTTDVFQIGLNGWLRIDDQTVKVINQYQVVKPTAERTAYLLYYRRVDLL
# Chain of UCHL1 (P09936 whole entry, looked up): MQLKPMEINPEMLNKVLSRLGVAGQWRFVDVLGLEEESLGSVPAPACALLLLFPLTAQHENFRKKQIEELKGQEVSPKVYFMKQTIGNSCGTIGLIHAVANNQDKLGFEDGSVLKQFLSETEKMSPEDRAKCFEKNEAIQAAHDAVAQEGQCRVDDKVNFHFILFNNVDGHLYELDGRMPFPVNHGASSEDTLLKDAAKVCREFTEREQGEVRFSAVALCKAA
# Chain of USP16 (Q9Y5T5 whole entry, looked up): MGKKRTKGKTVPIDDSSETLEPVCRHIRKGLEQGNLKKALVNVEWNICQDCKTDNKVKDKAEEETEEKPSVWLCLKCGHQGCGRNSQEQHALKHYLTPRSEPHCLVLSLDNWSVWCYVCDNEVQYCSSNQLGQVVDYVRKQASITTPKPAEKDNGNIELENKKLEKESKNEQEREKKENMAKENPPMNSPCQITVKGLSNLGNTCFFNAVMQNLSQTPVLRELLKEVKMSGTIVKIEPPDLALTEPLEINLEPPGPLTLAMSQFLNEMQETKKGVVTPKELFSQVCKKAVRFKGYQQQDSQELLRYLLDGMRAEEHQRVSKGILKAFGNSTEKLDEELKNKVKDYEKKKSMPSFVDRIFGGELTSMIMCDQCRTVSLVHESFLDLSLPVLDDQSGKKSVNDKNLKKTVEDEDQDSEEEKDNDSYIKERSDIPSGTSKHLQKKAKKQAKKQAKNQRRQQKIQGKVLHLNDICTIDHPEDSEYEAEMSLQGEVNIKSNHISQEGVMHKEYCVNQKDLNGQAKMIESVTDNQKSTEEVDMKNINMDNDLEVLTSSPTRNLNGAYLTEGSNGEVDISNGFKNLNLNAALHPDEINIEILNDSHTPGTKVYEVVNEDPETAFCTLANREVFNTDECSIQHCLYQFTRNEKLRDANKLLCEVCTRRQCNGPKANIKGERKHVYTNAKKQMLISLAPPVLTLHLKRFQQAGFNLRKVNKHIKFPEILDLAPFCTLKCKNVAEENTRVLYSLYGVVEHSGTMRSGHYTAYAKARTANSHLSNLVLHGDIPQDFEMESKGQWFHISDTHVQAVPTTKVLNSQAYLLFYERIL
smiles,measurement,setting,value
CCC1c2ccsc2CCN1C(=O)CCl (stereo not given),log2 ratio of Biotin-Ahx-Ub-VS probe labelling,OTUD6B,-0.158
same,log2 ratio of Biotin-Ahx-Ub-VS probe labelling,OTUD7B,-0.505
same,log2 ratio of Biotin-Ahx-Ub-VS probe labelling,PRPF8,0.237
same,log2 ratio of Biotin-Ahx-Ub-VS probe labelling,PSMD7,-0.0765
same,log2 ratio of Biotin-Ahx-Ub-VS probe labelling,UCHL1,-1.35 (active)
same,log2 ratio of Biotin-Ahx-Ub-VS probe labelling,UCHL3,-0.00293
same,log2 ratio of Biotin-Ahx-Ub-VS probe labelling,UCHL5,-0.25
same,log2 ratio of Biotin-Ahx-Ub-VS probe labelling,USP10,-0.134
same,log2 ratio of Biotin-Ahx-Ub-VS probe labelling,USP15,-0.298
same,log2 ratio of Biotin-Ahx-Ub-VS probe labelling,USP16,-0.5
